Bioassay records as filed in PubChem.
Sampled rows, rich in hits. Any-hit rate of the full collection: about 9.3%.
HCV inh – blocks hepatitis C virus; Huh7.5.1 HCVcc-Cre infection, luciferase reporter, 44 h; Potency, µM (titrated, usually from 41.8 µM), for the others: at the highest dose activity change, negative = inhibition, hits mostly inhibitors; 340,000 tested, 3.4% active; also: potency is read from the fitted curve at half-maximal effect
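A cell-based infection assay in which seeded cells (1,000 per well) receive test compound after 4 h, are inoculated with HCVcc-Cre at approximately 0.5 moi, and are incubated 44 h before luminescence detection.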
VACV mCherry inh – vaccinia inhibition (mCherry reporter) | Vaccinia virus mCherry reporter infection, fluorescence | Potency, µM (series often up to 36.5 µM), for the others: top-dose activity change, negative = inhibition, usual class: inhibitors | 310,000 tested, 0.63% active; calls by dose curve; tested in A549 cells; also: potency is read from the fitted curve at half-maximal effect; nearly all actives have a fitted effect of over 35% in size
HCMV antiviral – inhibitors of human cytomegalovirus; activity change, negative = inhibition, % at 57.5 µM; HFF cells, HCMV-luciferase reporter, 72 h; hits give low values; 410,000 tested, 4.5% active; in the data active = activity change below about -60%; inconclusive = no clear call, values can overlap the other calls; inactive = above about -39%
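Inhibition of viral replication was scored as loss of reporter luminescence in HFFs infected with HCMV-luciferase (MOI 1 PFU/cell) for 72 h; compounds tested at 2 doses, normalized to buffer and Salinomycin controls.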
Vaccinia Venus – vaccinia inhibition (Venus reporter) | 330,000 tested, 0.46% active | Potency, µM (top dose mostly 36.5 µM), without a hit: at the highest dose activity change, negative = inhibition, actives largely listed as inhibitors | AID 720580 | Vaccinia virus Venus reporter expression, fluorescence; calls by dose curve; tested in A549 cells; also: potency is read from the fitted curve at half-maximal effect; nearly all actives have a fitted effect of over 30% in size
FMDV inh – blocks foot and mouth disease virus; FMDV antiviral cell-based qHTS; Potency, µM (titrated, usually from 57.9 µM), for inactives: at the highest dose activity change, negative = inhibition, hits mostly inhibitors; 410,000 tested, 1.2% active; AID 1159524; calls by dose curve; tested in HEK293T cells; also: read-out not given here; potency is read from the fitted curve at half-maximal effect; nearly all actives have a fitted effect of over 45% in size
Sm TGR block – S. mansoni TGR enzyme inhibition; purified TGR, DTNB reduction, TNB absorbance 405 nm; Potency, µM (top dose mostly 114 µM), for the others: top-dose activity change, negative = inhibition, actives largely listed as inhibitors; 360,000 tested, 3% active; also: potency is read from the fitted curve at half-maximal effect; nearly all actives have a fitted effect of over 60% in size
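TGR 20 nM + NADPH 100 uM (dispensed conc.), cpd preinc 15 min RT; start with NADPH (500 uM addition) then DTNB (15 mM addition). Kinetic TNB absorbance, 405 nm filter. Four-parameter Hill fit across titration.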
Numbers without * were called inactive; i = inactive; ? = inconclusive; nt = not tested or not shown; + = active, no number. Unless noted, calls follow the shape of the dose curve; as a rule, active = well fitted curve in the direction sought with a large enough effect; inconclusive = small, poorly fitted or top-dose-only effect, or another doubt; inactive = no such curve, though single readings can be large; an effect the other way counts as inactive or inconclusive. % is scaled to controls: 0 for no effect and ±100 for the full control effect.

SMILES	HCV inh	VACV mCherry inh	HCMV antiviral	Vaccinia Venus	FMDV inh	Sm TGR block
O=C(NC(=S)Nc1ccccc1N1CCCCC1)c1ccccc1	11µM*	?	-19	-23%	?	18%
Cc1ccc(C(=O)N/N=C\C=C\c2ccc(Br)cc2)cn1	2%	nt	-13	nt	10%	-11%
Nc1nc2nc[nH]c2c(=O)[nH]1	5µM*	i	nt	-15%	-19%	-8%
Cc1ccc(C)c(N2CCN(CCCNC(=O)c3cnn(-c4ccccc4)c3C3CCN(C(=O)OC(C)(C)C)CC3)CC2)c1	nt	-17%	?	?	0%	-7%
O=C(NC1CCCC1)C(c1ccc(F)cc1)N(Cc1ccc(F)cc1)C(=O)CCl (stereo unspecified)	?	-16%	-67*	-11%	?	5.6µM*
O=[N+]([O-])c1cccnc1N/N=C/c1ccccc1O	?	?	-97*	13%	3%	-3%
CC(C)N(c1nnc(N)s1)C(C)C	0%	nt	-3	nt	-6%	-5%
OC(c1cc(-c2ccc(Cl)cc2)nc2ccccc12)C1CCCCN1 (stereo unspecified)	?	?	4	14µM*	?	1%
COc1ccc(N2CCN(C(=O)c3ccc(CS(=O)c4cccc(Cl)c4)o3)CC2)cc1 (stereo unspecified)	nt	-12%	-73*	-28%	?	nt
N#CCCN(CCN1CCCC1)S(=O)(=O)c1ccc(-c2ccc([N+](=O)[O-])cc2)cc1	13%	-12%	-40	-8%	0%	nt
C=CC(=O)Nc1cccc(Nc2nc(N[C@H]3CC[C@H](N(C)C)CC3)nc3c2ncn3C(C)C)c1	?	?	nt	1µM*	?	nt
O=c1c2c3c(sc2n2cnnc2n1Cc1ccccc1)CN(Cc1ccccc1)CC3	7.9µM*	-21%	10	-12%	?	-16%
O=C(COc1ccc(C(=O)c2ccc(F)cc2)cc1)NCc1ccc(F)cc1	-25%	?	-78*	-26%	-28%	0%
COc1ccc(C(C)=O)cc1COC(=O)c1cc2ccccc2cc1O	-22%	-28%	-3	0%	-19%	-30%
CCOC(=O)N1CCN(CC(O)COCCC23CC4CC(CC(C4)C2)C3)CC1 (stereo unspecified)	-3%	nt	-62*	-3%	?	2%
Nc1ncnc2c1cnn2C1CCCCC1	8%	-25%	17	-16%	-3%	-1%
Cc1ccc2c(=O)c(C(=O)c3ccccc3)cn(CC(=O)Nc3ccccc3C)c2n1	nt	-11%	9	-6%	-11%	3%
[O-][n+]1c(/C=C/c2ccccc2)ccc2ccccc21	10µM*	nt	13	nt	-30%	0%
O=C1N[C@@H](Cc2ccccc2)COC(=O)[C@@H](Cc2ccc(F)cc2)C/C=C\C[C@@H]1CC(=O)N(CCO)Cc1ccccc1	?	?	-96*	13µM*	?	nt
CCc1cccc(NC(=S)N(CCOC)C2CCN(C(C)=O)CC2)c1	-12%	-14%	-32	-12%	-11%	-25%
CCOC(=O)c1cccc(NC(=O)C2COc3ccc(OC)cc3C2)c1 (stereo unspecified)	nt	-2%	-12	-12%	-23%	1%
COC(=O)c1ccccc1NC(=O)Cn1c(=O)n(-c2ccc(C)cc2)c(=O)c2ccccc21	nt	?	-62*	-25%	-9%	-1%
CCn1c(NCc2ccccn2)nc2c1c(=O)n(C)c(=O)n2C	21%	nt	-33	nt	8%	-3%
CC(=O)c1cccc(NC(=O)NN2CCN(C)CC2)c1	17%	nt	40	nt	5%	8%
CC(C)C[C@H]1CN([C@@H](CC(C)C)CN2CCCC2CN2C(=S)NC[C@@H]2Cc2ccc(O)cc2)C(=S)N1CC1CCCCC1 (stereo partly specified)	-9%	?	-107*	?	?	nt
COc1ccc(-c2oc(=O)c3cc(OC)c(OC)cc3c2C(F)(F)F)cc1	11%	?	-21	-14%	0%	-12%
O=C(NCCCn1ccnc1)c1ccc(-c2cccc(C(F)(F)F)c2)o1	?	nt	133	nt	-7%	nt
O=c1[nH][nH]c2c(N=Cc3ccccc3O)ccc(F)c12	2%	-17%	nt	-2%	-21%	0.4µM*
